# Source: PubChem
# A selection: hits, their analogues and other compounds. The true share with any hit is near 2.3%.
# FUS yeast rescue: suppressors of FUS proteinopathy in yeast | AID 1347120 | S. cerevisiae FUS-expressing, growth rescue, OD600, 24 h | Potency, µM (highest dose often 76.6 µM), usual class: activators | hit rate 0.24% among 390,000;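 also: potency is read from the fitted curve at half-maximal effect; plate controls were DMSO vehicle for no effect and reference control for full effect; nearly all actives have a fitted effect of over 55% in size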
#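 S. cerevisiae expressing FUS from galactose induction served as the toxicity model. Growth after 24hr at 30C, read as absorbance at 600 nm, indicates suppression of toxicity; compounds dosed at several concentrations.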
# Giardia kill: Giardia lamblia killing. Giardia lamblia trophozoite viability. activity change, % at 7.66 µM, hits read low. hit rate 0.15% among 340,000; in the data active = activity change below about -80%; inconclusive = between about -30% and that limit;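 also: parasites exposed to compound for two days anaerobically before the ATP read; % is scaled to controls: 0 for no effect and ±100 for the full control effect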
#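 Trophozoites 100 cells/well + cpd; 48 hrs, 37 deg C, anaerobic. ATPLite 1-Step added, 15-30 min RT, luminescence read (ATP-based viability).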
# TRPV1 PAM: human TRPV1 potentiation | Q8NER1 | TRPV1-expressing cells, Fluo-8 calcium influx, capsaicin EC20 potentiation | potentiation, % at 8.33 µM | hit rate 0.02% among 320,000 | AID 540277; in the data active = potentiation above about 80%; inconclusive = between about 30% and that limit; also: 0% is about no effect
# Target sequence (Q8NER1 whole entry, looked up): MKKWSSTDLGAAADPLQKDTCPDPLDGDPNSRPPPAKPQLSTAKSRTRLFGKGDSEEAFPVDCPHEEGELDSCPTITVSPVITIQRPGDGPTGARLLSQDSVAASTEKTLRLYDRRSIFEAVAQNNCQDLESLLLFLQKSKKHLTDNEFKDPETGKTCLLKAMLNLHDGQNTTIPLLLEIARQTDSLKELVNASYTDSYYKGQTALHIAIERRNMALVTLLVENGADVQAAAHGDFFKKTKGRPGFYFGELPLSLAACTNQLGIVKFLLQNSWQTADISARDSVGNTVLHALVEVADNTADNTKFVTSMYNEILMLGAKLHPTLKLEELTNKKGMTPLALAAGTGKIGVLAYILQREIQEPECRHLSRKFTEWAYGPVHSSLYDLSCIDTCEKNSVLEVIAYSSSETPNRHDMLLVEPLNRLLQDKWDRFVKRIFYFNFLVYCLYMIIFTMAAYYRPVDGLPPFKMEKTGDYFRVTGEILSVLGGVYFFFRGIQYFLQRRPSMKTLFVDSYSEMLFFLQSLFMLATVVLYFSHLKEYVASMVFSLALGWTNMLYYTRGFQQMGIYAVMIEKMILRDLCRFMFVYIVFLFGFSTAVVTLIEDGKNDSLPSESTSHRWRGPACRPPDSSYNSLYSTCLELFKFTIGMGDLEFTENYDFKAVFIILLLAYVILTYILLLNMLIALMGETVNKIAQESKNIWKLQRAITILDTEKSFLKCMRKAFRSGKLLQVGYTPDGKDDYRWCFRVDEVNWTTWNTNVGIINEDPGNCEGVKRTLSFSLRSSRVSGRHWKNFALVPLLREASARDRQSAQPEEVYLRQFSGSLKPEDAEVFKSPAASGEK
#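 Cells expressing TRPV1 were dye-loaded with Fluo-8 and read kinetically: 10 s baseline, 3 min after compound (agonist portion), then 2 min after EC20 capsaicin (allosteric enhancer portion). Calcium-bound dye fluorescence at 480/520 nm.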
# TRPV1 ag: human TRPV1 agonism; TRPV1-expressing cells, Fluo-8 calcium influx, agonist mode; activation, % at 8.33 µM; Q8NER1; AID 540275; hit rate 0.19% among 320,000; in the data active = activation above about 80%; inconclusive = between about 30% and that limit; also: 0% is about no effect
#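 Cells expressing TRPV1 were dye-loaded with Fluo-8 and read kinetically: 10 s baseline, 3 min after compound (agonist portion), then 2 min after EC20 capsaicin (allosteric enhancer portion). Calcium-bound dye fluorescence at 480/520 nm.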
# ELG1 repair inh: blocks ELG1-dependent DNA repair in HEK293T cells; HEK293T ELG1-luciferase reporter, luminescence, 16 h; DNA damage induced by 5-fluorouridine; Potency, µM (highest dose often 46.1 µM), inactives show top-dose activity change, negative = inhibition, most hits filed as inhibitors; hit rate 2.3% among 330,000; also: potency is read from the fitted curve at half-maximal effect; % is scaled to controls: 0 for no effect and ±100 for the full control effect; nearly all actives have a fitted effect of over 55% in size
#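 Quantitative HTS, concentration-response format. 2,000 cells/well co-treated with 5-fluorouridine and compound, 16 hr in 5% CO2 at 37 °C; ONE-Glo luminescence read after 30 min.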
# * hit, by the source's call; i = inactive; ? = inconclusive; . = not tested or not shown. Unless noted, calls follow the shape of the dose curve; as a rule, active = well fitted curve in the direction sought with a large enough effect; inconclusive = small, poorly fitted or top-dose-only effect, or another doubt; inactive = no such curve, though single readings can be large; an effect the other way counts as inactive or inconclusive.
SMILES,FUS yeast rescue,Giardia kill,TRPV1 PAM,TRPV1 ag,ELG1 repair inh
CC(C)CNC(=O)COC(=O)c1c2c(nc3ccccc13)/C(=C/c1cccs1)CC2,i,-16,19,6,?
c1cc2c(cn1)cnc1cscc12,i,-3,6,-3,8.2µM*
CCOc1ccc(NC(=O)C(=O)NCCc2csc(-c3ccc(F)cc3)n2)cc1,i,.,.,.,.
COc1ccc(-c2nc(N3CCN(S(=O)(=O)c4ccccc4)CC3)c3ccccc3n2)cc1,.,-12,.,.,.
CCc1cc(=O)oc2c(C)c3c(cc12)CN(CCc1ccccc1OC)CO3,i,.,.,.,.
Cc1nonc1OCCN1CCN(c2ccc([N+](=O)[O-])cc2)CC1,i,-3,.,.,21µM*
CCCCCCCCCCCCCCCCn1cc[n+](C)c1,?,?,-11,3,7.3µM*
COC(=O)c1ccc(Nc2ncnc3c2cnn3-c2ccccc2)cc1,i,.,.,.,.
COc1ccc(Nc2ncnc3scc(-c4ccc(OC)cc4)c23)cc1,.,7,-34,-7,12µM*
Cc1ncoc1C(=O)NC1CCCc2c1cnn2-c1cc(F)cc(F)c1 (configuration not stated),i,.,.,.,.
Cc1noc(C)c1CSc1nc2ccccc2nc1NS(=O)(=O)c1ccc(Cl)cc1,i,-18,-2,2,13µM*
CC(=O)c1ccc(NC(=O)CCn2nc(C)c(S(=O)(=O)N3CCC(C)CC3)c2C)cc1,i,.,.,.,.
Cc1c(C(=O)Nc2nccs2)oc2ccc(F)cc12,i,-25,-5,0,?
CC1CCc2c(sc(NC(=O)CCc3nc4ccccc4c(=O)[nH]3)c2C#N)C1 (configuration not stated),i,-11,-3,-3,12%
CCOC(=O)c1nc(Nc2ccc(Nc3ccccc3)cc2)c2ccccc2n1,i,-10,-1,0,7.3µM*
COc1ccc(Nc2nc(N3CCOCC3)nc(N3CCOCC3)n2)cc1,i,-25,-1,2,?
Cc1ccc(CNC(=O)c2ccc(-c3nc(CS(=O)c4ccccc4)c(C)o3)cc2)cc1 (configuration not stated),i,.,.,.,.
O=C(Nc1ccc2c(c1)Cc1ccccc1-2)c1ccncc1,i,-14,-12,81*,?
COc1ccc(C(=O)Nc2sc(C)c(-c3ccccc3)c2C#N)cc1OC,i,-9,-12,11,26µM*
COc1ccc(-c2nnc(NC(=O)c3ccc(S(=O)(=O)N4CCCc5ccccc54)cc3)o2)cc1,i,-10,4,1,?
O=C(Nc1cccc(Cl)c1N1CCOCC1)c1ccc([N+](=O)[O-])o1,i,-86*,14,-2,13%
COC(=O)c1ccccc1NC(=S)N(Cc1ccc2c(c1)OCO2)Cc1cc2cc(C)ccc2[nH]c1=O,i,19,2,-2,6.5µM*
CCCSc1ccc(-c2nn(-c3ccccc3)cc2/C=C(/C#N)C(=O)N2CCOCC2)cc1,.,31,22,101*,?
COC(=O)N(C)C[C@H]1OCc2cn(nn2)CCCC(=O)N([C@@H](C)CO)C[C@@H]1C,i,.,.,.,.
Cc1cc(C)c(C)c(C(=O)CSc2nnc(-c3ccc4[nH]c(C)c(C)c4c3)o2)c1C,i,-6,25,0,16µM*
SMILES,FUS yeast rescue,Giardia kill,TRPV1 PAM,TRPV1 ag,ELG1 repair inh
Cn1c(NCc2ccccc2)nc2c1c(=O)n(Cc1ccc(Br)cc1)c(=O)n2C,i,-17,7,7,21µM*
CC(=O)Nc1ccc(-c2nnc3n(Cc4ccc(C)cc4)c(=O)c4ccccc4n23)cc1,i,.,.,.,.
Cc1c(C(=O)N2CCN(c3ncccn3)CC2)oc2ccc(F)cc12,i,-6,.,.,?
Cc1cccc(C)c1NC(=O)c1csc2c1CCCC2,i,.,.,.,.
CCN(C[C@H]1N[C@@](Cc2ccccc2)(C(=O)OC)[C@H]2C(=O)N(C)C(=O)[C@@H]12)S(=O)(=O)c1ccc(OC(F)(F)F)cc1,?,-10,.,.,21µM*
Cc1ccc(-c2nc(NC(=O)CSc3nnc4scc(-c5ccccc5)n34)ns2)cc1,i,-8,-4,0,12µM*
COc1ccccc1NC(=O)COc1ccc(C(=O)NCc2ccccc2)cc1OC,i,-14,14,19,26µM*
